NPC1 prom act: NPC1 promoter activation | Huh7 NPC1 promoter luciferase reporter, 24 h | Potency, µM (titrated, usually from 9.22 µM), for the others: at the top dose activation, usual class: activators | hit rate 2.4% among 320,000 | AID 485313; also: % of control where 0% means no effect; nearly all actives have a fitted effect of over 60% in size
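Cells: Huh7 expressing luciferase under the NPC1 promoter, 1500/well. Seeded 2 h, compound added, incubated 24 h at 37 °C. Luciferase reagent, 10 min ambient, then luminescence.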
SMN2 splice up: enhancers of SMN2 splice variant expression. HEK293 SMN2-luciferase splicing reporter, luminescence, 30-36 h. Potency, µM (titrated, usually from 46.1 µM), without a hit: at the highest dose activity change, positive = activation, hits mostly activators. hit rate 2.8% among 210,000; also: % of control where 0% means no effect; nearly all actives have a fitted effect of over 55% in size
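qHTS luciferase splicing reporter: luminescence rises when SMN2 exon 7 is included in transfected HEK293 cells. Compound exposure lasted 30-36 h at 37C, with 4.5 mM final sodium butyrate as control, followed by a ONE-Glo read.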
Rab9 prom act: Rab9 promoter activation | Huh7 Rab9 promoter-luciferase reporter, luminescence, 24 h | hit rate 2.8% among 320,000 | Potency, µM (titrated, usually from 9.22 µM), inactives show at the highest dose activation, negative = inhibition, actives largely listed as activators; also: % of control where 0% means no effect; nearly all actives have a fitted effect of over 60% in size
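Huh7 reporter line, Rab9 promoter upstream of luciferase. Compound exposure 24 h at 37 °C in reduced-serum medium with 10% FBS. Read-out: luminescence.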
FLuc counter: counter-screen for miR-21 project: firefly luciferase inhibitors or activators; P08659; purified FLuc, Km substrates, luminescence inhibition; Potency, µM (titrated, usually from 57.5 µM), for the others: top-dose activity change, negative = inhibition, actives largely listed as inhibitors; AID 588342; hit rate 6.9% among 360,000;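 also: plate controls were vehicle for no effect and reference inhibitor for full effect; nearly all actives have a fitted effect of over 55% in size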
Target sequence (P08659 whole entry, looked up): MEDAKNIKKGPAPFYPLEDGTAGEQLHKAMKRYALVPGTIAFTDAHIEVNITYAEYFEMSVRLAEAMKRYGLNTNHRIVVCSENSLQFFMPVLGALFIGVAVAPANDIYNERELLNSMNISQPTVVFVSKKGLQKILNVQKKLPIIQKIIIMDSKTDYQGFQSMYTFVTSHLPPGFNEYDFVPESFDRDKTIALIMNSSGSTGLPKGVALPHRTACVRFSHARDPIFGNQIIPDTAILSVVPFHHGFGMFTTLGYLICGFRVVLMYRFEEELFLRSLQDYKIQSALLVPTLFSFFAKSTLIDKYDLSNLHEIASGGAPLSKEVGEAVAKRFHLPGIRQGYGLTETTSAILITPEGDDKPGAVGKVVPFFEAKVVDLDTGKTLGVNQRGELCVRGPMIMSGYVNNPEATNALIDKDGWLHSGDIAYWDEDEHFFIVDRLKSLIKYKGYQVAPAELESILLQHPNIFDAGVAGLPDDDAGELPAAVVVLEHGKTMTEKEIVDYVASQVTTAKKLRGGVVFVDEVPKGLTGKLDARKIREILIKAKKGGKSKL
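Purified P. pyralis luciferase, 10 nM final, with Km-level 10 uM D-luciferin and 10 uM ATP in 50 mM Tris acetate pH 7.5, 10 mM Mg acetate, 0.01% Tween-20, 0.05% BSA; 6-point qHTS titration about 60 µM downward; luminescence read.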
ELG1 genotox: inducers of genotoxicity in HEK293T ELG1-luciferase cells; hit rate 1.3% among 330,000; HEK293T ELG1-luciferase reporter, luminescence, 16 h; Potency, µM (doses to about 46 µM), without a hit: top-dose activity change, positive = activation, hits mostly activators; also: % of control where 0% means no effect; nearly all actives have a fitted effect of over 60% in size
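ELG1-luciferase HEK293T cells, 2,000/well; compound pinned in; 16 hr, 37 °C, 5% CO2; ONE-Glo, 30 min RT; luminescence on CCD imager.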
ELG1 repair inh: ELG1-dependent DNA repair inhibition; Potency, µM (highest dose often 46.1 µM), for the others: at the highest dose activity change, negative = inhibition, usual class: inhibitors; hit rate 2.3% among 330,000; HEK293T ELG1-luciferase reporter, luminescence, 16 h; DNA damage induced by 5-fluorouridine; AID 504467; also: % is scaled to controls: 0 for no effect and ±100 for the full control effect; nearly all actives have a fitted effect of over 55% in size
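Cells (2,000 per well) received 5-fluorouridine plus test compound or DMSO and were incubated 16 hr at 37 °C, 5% CO2. Luciferase activity was read by luminescence 30 min after ONE-Glo addition; signal suppression marked inhibition of damage-induced ELG1 function.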
* hit, by the source's call; ? = inconclusive; . = no result shown; [ ] = another dose, or the depositor's remark. Compounds with a hit are over-represented: about 9.4% of the library has one in this group of screens. Calls follow the shape of the dose curve; as a rule, active = well fitted curve in the direction sought with a large enough effect; inconclusive = small, poorly fitted or top-dose-only effect, or another doubt; inactive = no such curve, though single readings can be large; an effect the other way counts as inactive or inconclusive. Potency is read from the fitted curve at half-maximal effect.

SMILES | NPC1 prom act | SMN2 splice up | Rab9 prom act | FLuc counter | ELG1 genotox | ELG1 repair inh
COc1ccc(OC)c(S(=O)(=O)NCCc2sc(-c3cccnc3)nc2C)c1 | . | . | . | 4% | . | .
C=CC[n+]1ccc(/C=C2\C=Cc3cc(C)ccc3N2CC)c2ccccc21 | -38% | -98% | -33% | ? | -21% | 1.3µM*
CCOC(=O)c1cccc(NC(=O)CN2C(=O)CC(C)(C)Sc3ccccc32)c1 | . | 1% | . | -18% | . | .
Cc1ccc(-n2cnnn2)cc1Cl | -3% | -1% | -1% | -4% | 27% | 9%
CCCCCOc1ccc(CSc2ncn[nH]2)cc1 | ? | 11µM* | 2.5µM* | 12µM* | ? | ?
N=c1cc(C2(O)CCCCC2)n2c(nc3ccccc32)s1 | 0.28µM* | -11% | 0.28µM* | 0.67µM* | 0.58µM* | ?
Cc1ccc(NCC(=O)c2ccc(C)cc2)cc1 | 28% | . | 29% | 9.5µM* | ? | ?
COc1ccccc1-n1cnc2cc(NCc3ccccn3)ccc21 | -3% | 11% | 16% | 15µM* | 10% | ?
CC1CCN(Cc2c(C(=O)N/N=C/c3cc(Cl)ccc3O)nnn2-c2nonc2N)CC1 | -16% | . | -31% | 0% | 0% | 2.1µM*
Cc1ccccc1NC(=O)Cc1nc(-c2c[nH]c(C(=O)N3CCCC3)c2)cs1 | -1% | . | -3% | 2% | -6% | 16µM*
COc1ccc(NC(=O)CSc2ccc(C)cc2)cc1 | ? | 8% | 27% | 21µM* | ? | ?
CC(/C=C/c1ccc2c(c1)OCO2)=N\NC(=O)c1cccc([N+](=O)[O-])c1 | 1% | -23% | -6% | -8% | 3% | ?
O=C(NCc1cccs1)c1ccncc1 | -1% | 4% | 3% | 1% | -3% | 9%
COc1cc(OC)c(NC(=O)Nc2cccc(OCc3cc(=O)n4ccccc4n3)c2)cc1Cl | . | . | . | -15% | . | .
Clc1ccc2nc(CSc3nncn3-c3ccccc3)cn2c1 | -2% | -8% | 1% | 5% | 0% | -3%
COc1ccc2[nH]c3nc(SC(C)C)nnc3c2c1 | 0.71µM* | ? | 0.79µM* | 0.34µM* | 8% | ?
Cc1ccc(C2=NN(S(C)(=O)=O)C(c3ccc4nccnc4c3)C2)cc1 (centres undefined) | ? | 13µM* | ? | ? | ? | ?
COc1ccc(/C(N)=N/OC(=O)Cc2cccs2)cc1OC | 11% | 23% | 6% | 24µM* | 12% | ?
O=C(/C=C/c1ccc(-c2ccccc2[N+](=O)[O-])o1)c1ccc(Br)cc1 | 19% | -13% | 3% | ? | 5% | 0%
COc1ccc(S(=O)(=O)NCc2cccnc2)cc1OC | -1% | . | -6% | -2% | 0% | 2%
O=C(C1CCCN(S(=O)(=O)c2cccc3nonc23)C1)N1CCN(c2cccc(Cl)c2)CC1 (centres undefined) | 1% | 2% | 1% | -1% | -19% | ?
CCCc1cc(=O)n2c(C(=O)Nc3ccc(OCC)cc3)c(C(=O)Nc3ccc(C)cc3)sc2n1 | . | 13% | . | 5% | . | .
COc1ccc(C(=O)Nc2nc3ccccc3c(=O)[nH]2)cc1 | 0.71µM* | 13µM* | 0.4µM* | 2.7µM* | ? | ?
O=C1C2C3C=CC(C4CC34)C2C(=O)N1/N=C/c1cccs1 (centres undefined) | 12% | -7% | 20% | 17µM* | 7% | ?
COc1ccccc1-c1nc2cc(NC(=O)c3ccccc3Cl)ccc2o1 | . | 11% | . | 5.4µM* | . | .
CNc1cc(CSc2ccc(Cl)cc2)nc(C)n1 | ? | ? | 2.2µM* | 17µM* | 18% | ?
O=C(CCCCCn1c(=O)c2sccc2n(CC(=O)Nc2ccccc2F)c1=O)NCc1ccc2c(c1)OCO2 | . | -4% | . | -3% | . | .
Cc1ccccc1-c1nc(CN2CCC(C(=O)NCc3ccccc3Cl)CC2)c(C)o1 | . | 5% | . | ? | . | .

Screens: PubChem BioAssay, National Center for Advancing Translational Sciences (NCATS)
